Results from PubChem BioAssay AID588850 (Sanford-Burnham Center for Chemical Genomics, 2011).
Out of some 360,000 compounds screened, about 3,100 (0.86%) were called active. The sample as a whole holds a higher share of actives than the screen did. Unmarked numbers belong to inactive results.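 How the source made its calls: active means at least 50% inhibition at 5 µM, scaled per plate between neutral and stimulator controls; inactive means the rest.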

Assay: inhibitors of PAF-induced NF-kB signaling, primary screen, cell-based, GFP fluorescence, uHTS (AID 588850);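 further: PAF is a Pseudomonas aeruginosa culture filtrate used as stimulus; plate controls were PAF-stimulated DMSO wells for no effect and unstimulated DMSO wells for full effect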
Settings: KKLEB NF-kB-GFP reporter, GFP fluorescence overnight, at 5 µM, active compounds read high

In the case of COC1C(O)C(C)OC(OC2CCC3(C=O)C(CCC4C3CCC3(C)C(C5=CC(=O)OC5)CCC43O)C2)C1O (stereo not given), the inhibition is reported as 91.1% (active).
For O=C1NC(=O)N(CCc2ccc(F)cc2)C(=O)/C1=C/C=C/c1ccccc1, the inhibition was 101% (active).
In the case of C[C@]12CC[C@H](O)C[C@H]1CC[C@@H]1C2CC[C@]2(C)[C@@H](C3=CC(=O)OC3)[C@@H](O)C[C@]12O (stereo not given in full), the inhibition is reported as 53.2% (active).
With CC(=CCOc1ccc2ccc(=O)oc2c1)C1=CC(=O)C(C)(C)O1 the inhibition was 75.5% (active).
With O=c1[nH]c2ccccc2n1C1CCN(C(c2ccccc2)c2nnnn2Cc2ccccc2)CC1 (stereo not given) the inhibition was 85.1% (active).
For COc1ccc(-n2nnnc2C(c2cccc3ccccc23)N2CCC(n3c(=O)[nH]c4ccccc43)CC2)cc1 (stereo not given), the inhibition was 53.2% (active).
With CN(C)CC1Oc2ccccc2OC1(O)c1ccccc1 (stereo not given) the inhibition was 75.7% (active).
In the case of CC(=O)OC1C2(CC3N4C(=O)C5(CO)SSC4(CC31O)C(=O)N5C)OC(C)C(C)(C)C2=O (stereo not given), the inhibition is reported as 88.5% (active).
For CCC(C)(O)C(=O)OC1C(=O)OC2CC3C(C)=CC(=O)C(O)C3(C)C3C4(O)OCC23C1C(C)C4O (stereo not given), the inhibition was 91.3% (active).
In the case of CCCCCCCCCCCCn1ccc(=N)cc1, the inhibition is reported as 61.8% (active).

Going from CCOP(=S)(OCC)SCOC(=O)NCC(=O)OC to CCOP(=O)(OCC)C(NC(=O)NC)C(N)=O (stereo not given), the inhibition falls from -6.4% to -12.3%.

Compared with O=c1c2ccccc2[nH]c(=S)n1-c1cccc(Cl)c1, N=c1ccccn1Cc1ccccc1 is higher in inhibition: -27.2% for the first, 14.3% for the second.

Going from Cc1ccc(-c2nn(CCC#N)cc2C(=O)O)cc1C to Cc1nn(-c2ccccc2)c(C)c1NC(=O)COC(=O)Cc1ccccc1, the inhibition falls from 13.3% to 5.1%.

Going from CC[N+](CC)(CC)CCCCCCCCCC[N+](CC)(CC)CC to CCC1(C)CC(CCNCc2ccc(N(C)C)cc2)(c2ccc(F)cc2)CCO1 (stereo not given), the inhibition rises from 9.5% to 22.8%.

Going from COc1c(O)ccc2c1-c1c3c(cc4c1C(C2)N(C)CC4)OCO3 (stereo not given) to CN1CCc2cc3c(cc2[C@H]1[C@@H]1OC(=O)c2c1ccc1c2OCO1)OCO3, the inhibition rises from -18.7% to 15.1%.

First: c1cncc(CNC2=NCCC2)c1
Second: CC1(C)C(c2ccccc2)=NC(c2cccnc2)=[N+]1[O-]
The inhibition of the first is higher: 13.7% for the first, 7.5% for the second.

Compared with CN(C)CCCN=Cc1c(O)n(Cc2ccco2)c(=O)[nH]c1=O, CCOC(=O)CC1=C(C(=O)OCC)C2(C(=O)N1)C(C(=O)OC)=C(N)Oc1ccccc12 (stereo not given) is lower in inhibition: 13.6% for the first, -14% for the second.

Going from CC12CCC(O)CC1CCC1C2CCC2(C)C(C(=O)CC(O)C(F)(F)F)CCC12 (stereo not given) to CC1=C2C(=O)C3C(CC=C4CC(OC5OC(O)C(O)C(O)C5CO)CCC43C)C2CCC12OC1CC(C)CNC1C2C (stereo not given), the inhibition falls from 9.6% to 7.6%.

Compared with CC=C(C)C(=O)OC1CCN2CC=C(COC(=O)C(O)(C(C)OC)C(C)(C)O)C12 (stereo not given), Cc1cccc(NC(=O)OC2CN3CCC2CC3)c1 (stereo not given) is higher in inhibition: 1.6% for the first, 9% for the second.

Compared with CC(C)Oc1cccc(C(=O)C2CCCN(C3CCOCC3)C2)c1 (stereo not given), COC(=O)C1=C(c2ccccc2)C[C@@H]2CC[C@H]1N2C(=O)N1CCCCC1 is higher in inhibition: -10.1% for the first, -2.3% for the second.

Compared with CCOC(=O)c1cccc(C2=C(CNC(=O)c3ccncc3)[C@H]3CC[C@@H](C2)N3Cc2ccccc2)c1, COC(=O)C1=C(c2cccc(OCc3ccccc3)c2)C[C@@H]2CC[C@H]1N2C(=O)NCc1ccc(Br)cc1 is higher in inhibition: 2.6% for the first, 6.2% for the second.

First: O=C(CCN1CCCCC1)NCC(=O)Nc1ccc(Br)cc1C(=O)c1ccccc1
Second: CN(C)S(=O)(=O)c1cc(C(=O)N2CCC(C(=O)O)(c3ccccc3)CC2)ccc1Cl
The inhibition of the first is lower: -1.9% for the first, 7.2% for the second.

First: CC1=C(C(=O)Nc2ccccc2)SCCO1
Second: O=C1NC(=O)C(Cc2ccccc2)C(=O)N1
The inhibition of the first is higher: -0.6% for the first, -11% for the second.

Going from O=C1NCN(c2ccccc2)C12CCN(C(c1cccs1)c1nnnn1C1CCCCC1)CC2 (stereo not given) to COc1cccc(C(c2nnnn2-c2ccc3c(c2)OCCO3)N2CCC3(CC2)C(=O)NCN3c2ccccc2)c1OC (stereo not given), the inhibition rises from -6.5% to -0.8%.

First: O=c1[nH]c2ccccc2n1C1CCN(C(c2ccnc3ccccc23)c2nnnn2Cc2ccccc2)CC1 (stereo not given)
Second: CSCCC(c1nnnn1C(C)(C)C)N1CCC(n2c(=O)[nH]c3ccccc32)CC1 (stereo not given)
The inhibition of the first is higher: 39.9% for the first, -10.2% for the second.

Compared with COC(=O)C1=C(c2ccccc2OCc2ccccc2)C[C@@H]2CC[C@H]1N2C(=O)NCc1ccc(OC)cc1, C=CCN1C(=O)C2(C(C(=O)OCC)=C(N)Oc3c2c(=O)oc2ccccc32)c2ccccc21 (stereo not given) is higher in inhibition: -7.5% for the first, -5.7% for the second.

First: CN(C)CC1CCCCC1=O (stereo not given)
Second: COC(=O)COc1cc(C)cc2oc(=O)c3c(c12)CCCC3
The inhibition of the first is higher: 6% for the first, 5.1% for the second.

Going from CC(C)(C)c1ccc(OC(=O)N2CCCCC2)cc1 to CN(C)C(=O)Oc1ccc(NC(=O)N2CCOCC2)cc1, the inhibition falls from 16% to -9.2%.

Compared with Cc1cc(C)c2c(c1)NP(=S)(c1ccccc1)N2 (stereo not given), CC(CC(C#N)(c1ccccc1)c1ccccc1)N1CCCCC1 (stereo not given) is lower in inhibition: 24.3% for the first, 7.8% for the second.

First: CCOC(=O)C1(Cc2ccc(Cl)cc2)CCN(C(C)CCn2cccn2)CC1 (stereo not given)
Second: O=C(CCC(=O)N1C[C@H]2C[C@@H](C1)c1cccc(=O)n1C2)NCc1ccccc1C(F)(F)F
The inhibition of the first is higher: 29.4% for the first, -6.7% for the second.
